# Measured values taken from PubChem BioAssay AID463173 (ICCB-Longwood Screening Facility, Harvard Medical School, 2010).
# Out of some 52,000 compounds screened, about 4,300 (8.3%) were called active. The sample holds actives, similar compounds and a random draw of the others, so the mix is not that of the screen. A number with no mark means an inactive call. No stated cut-off is given here; in the data, active means survival mostly below about 52% (no sharp cut-off); inactive means mostly above about 56%.
# Tested on: DeltatarO mutant
# Experiment: S. aureus survival, RN4220 and DeltatarO strains – OD600, teichoic acid synthesis inhibitors, primary screen (AID 463173)
# Conditions: S. aureus RN4220 wild type/DeltatarO growth, OD600, 18 h, stronger effect = lower value, screened at 18.75 µg/mL (by protocol)
row,SMILES,survival
1,Cc1cccc(NC(=O)C2CCCN(S(=O)(=O)c3ccc4c(c3)CCCC(=O)N4)C2)c1 (configuration not stated),95%
2,CCOc1ccc(/C=C/c2nc(C#N)c(NCc3ccc(OC)cc3)o2)cc1,68%
3,CCCCN(CC)CCCNC(=O)c1cc2c(=O)[nH]c3ccccc3c2n1C,90%
4,O=C(Nc1ccc(F)cc1)c1ncn(-c2ccccc2)n1,86%
5,COc1cccc(C2C(C(=O)Nc3ccccc3OC)=C(C)Nc3nc4ccccc4n32)c1 (configuration not stated),51%
6,COc1ccccc1Nc1nn2c(=O)c3ccc(C(=O)N4CCCC(C)C4)cc3nc2s1 (configuration not stated),61%
7,O=C(Cc1ccccc1F)N1CCC(c2nc3c(nnn3Cc3ccc(F)cc3)c(=O)[nH]2)CC1,72%
8,CCOC(=O)c1cnc2c(C)cc(C)cc2c1NCCN1CCOCC1,32% (active)
9,Cc1cc(C)cc(NC(=O)C2CCCN2S(=O)(=O)c2ccc3c(c2)CCCC(=O)N3)c1 (configuration not stated),83%
10,COc1ccccc1N1CCN(c2nc3ccc(C(=O)c4ccccc4)cc3n3c(C)nnc23)CC1,46% (active)
11,CCS(=O)(=O)NCCc1csc2nc(-c3ccc(C)cc3)nn12,83%
12,CC(=O)c1cccc(NC(=O)c2cc3nc(-c4ccc(Br)cc4)cc(C(F)(F)F)n3n2)c1,49%
13,O=S(=O)(c1ccccc1)c1nc(-c2ccc(Cl)cc2Cl)oc1N1CCCCCC1,49%
14,CCOc1ccc(CCNc2ncnc3onc(-c4ccc(Cl)cc4)c23)cc1,76%
15,CCc1ccccc1NC(=O)Cn1ccn(-c2cc(C)cc(C)c2)c(=O)c1=O,67%
16,CC(=O)c1ccc(N2CCN(c3ccc(NC(=O)c4ccc(F)cc4)cc3C(=O)O)CC2)cc1,55%
17,COC(=O)c1cc(S(=O)(=O)N2CCN(c3cc(Cl)ccc3C)CC2)c[nH]1,12% (active)
18,CCOC(=O)c1ccc(NC(=O)CC(C)n2nc(C)cc2C)cc1 (configuration not stated),124%
19,CCOC(=O)c1ccc(NC(=O)CSc2nc3ccccc3c(=O)n2CCC(=O)NC2CCCCC2)cc1,91%
20,Cc1ccc(CN(C(=O)COc2cccc([N+](=O)[O-])c2)c2ccccn2)cc1,39% (active)
21,CCOc1ccccc1CN1CCc2nc(N3CCN(C)CC3)ncc2C1,-2% (active)

row,SMILES,survival
1,COc1cccc(CNC(=O)C2CCN(c3ncnc4c3nc3n4CCCCC3)CC2)c1,86%
2,CC(CCc1ccccc1)NC(=O)CSc1n[nH]c(-c2ccccc2)n1 (configuration not stated),94%
3,Cc1ccc(NS(=O)(=O)c2ccc3nc(-c4ccccc4)[nH]c3c2)c(Cl)c1,76%
4,CC1CCCCN1C(=O)CSc1nc(-c2ccccc2)no1 (configuration not stated),83%
5,COc1cc(C(=O)NC(c2ccc(Cl)cc2)c2cc(Cl)c3cccnc3c2O)cc(OC)c1OC (configuration not stated),85%
6,CC(C)Cc1ccc(S(=O)(=O)Nc2cc3c(cc2N2CCOCC2)n(C)c(=O)c(=O)n3C)cc1,79%
7,Cc1ccc(Cn2ccnc2SCC(=O)NC2CCCC2)cc1,89%
8,COc1cccc(Nc2cc(-c3ccccc3)nc(C)n2)c1,37% (active)
9,Cc1ccc(NS(=O)(=O)c2ccc3c4c(cccc24)C(=O)N3)c(C)c1,58%
10,CCOc1ccc(NC(=O)c2sc3ccccc3c2Cl)cc1,68%
11,O=c1c2sc3ccccc3c2n(Cc2ccc(Cl)cc2)c(=O)n1Cc1ccco1,83%
12,CC(=O)Nc1cc(-c2nc3ccccc3s2)ccc1C,83%
13,Cn1c(C(=O)NCc2ccccc2Cl)cc2sc(Cl)cc21,64%
14,CCC(C)Nc1nc(OC(C(F)(F)F)C(F)(F)F)nc(N(CC)CC)n1 (configuration not stated),80%
15,Fc1ccc(-c2noc3ncnc(NC4CCCCC4)c23)cc1,67%
16,COc1cccc(C(=O)Nc2ccc3oc(-c4cccc5c(Br)cccc45)nc3c2)c1,59%
17,CCc1ccc(-n2nc(CO)c(C(=O)NCCCCc3ccccc3)n2)cc1,47%
18,Cc1cc(F)ccc1NC(=O)c1sc2nc(-c3cccs3)ccc2c1N,45% (active)
19,CC(Cc1ccccc1)N=C1NS(=O)(=O)c2ccccc21 (configuration not stated),81%
20,CC(C)NC(=O)C(c1ccccc1)N1Cc2ccccc2C1=O (configuration not stated),101%
21,Cc1ccc(O)c(NC(=O)c2cc(-c3ccccc3O)no2)c1,80%

row,SMILES,survival
1,COc1cccc(CNC(=O)c2ccc3c(c2)N(Cc2ccc(F)cc2Cl)C(=O)c2ccccc2S3)c1,25% (active)
2,Cc1ccc(CNC(=O)C2COc3ccccc3C2)cc1 (configuration not stated),117%
3,O=C1c2[nH]nc(-c3ccccc3O)c2C(c2ccccc2F)N1Cc1ccncc1 (configuration not stated),94%
4,COc1ccccc1Nc1ncnc2c1nc1n2CCCCC1,128%
5,Cc1ccc(-n2nc3c(=O)n(C(C)C(=O)NCc4ccccc4C)nc(C)c3c2C)cc1 (configuration not stated),94%
6,CCC(Oc1ccccc1)C(=O)Nc1nnc(S(=O)(=O)N2CCCC2)s1 (configuration not stated),103%
7,CCCCOc1ccc(C(=O)N(Cc2ccco2)Cc2ccco2)cc1,94%
8,COc1ccc(-c2noc(CSc3nc4ccccc4[nH]3)n2)cc1OC,62%
9,Cc1c(Cl)cccc1-c1ccc(CNCCSc2nnnn2-c2ccccc2)o1,62%
10,CCS(=O)(=O)N1CCc2cc(C(=O)NCc3ccccc3Cl)ccc21,89%
11,Cc1ccc(Nc2c(-c3ccccn3)nc3ccc(Br)cn23)cc1,72%
12,CCOc1ccc(NC(=O)c2cnc3sc(N4CCOCC4)nn3c2=O)cc1,97%
13,COc1cc(OC)c(NC(=O)C2=C(C)C(=O)OC23CCN(C(C)=O)CC3)cc1Cl,75%
14,CC1CCC(Nc2nc3c(-c4cccc(C(F)(F)F)c4)nnn3c3ccccc23)CC1 (configuration not stated),-3% (active)
15,COc1ccc(NC(=O)CC2Nc3cccc4cccc(c34)NC2=O)cc1 (configuration not stated),41% (active)
16,O=C(CCCn1c(=O)[nH]c2ccc(Br)cc2c1=O)N1CCN(c2cccc(Cl)c2)CC1,48% (active)
17,CCN(c1cccc(C)c1)S(=O)(=O)c1cc2c(cc1C)n(C)c(=O)c(=O)n2C,85%
18,COc1ccc(/C=C/C(=O)Nc2nc3n(n2)C(c2ccc(F)cc2)C=C(c2ccccc2)N3)cc1 (configuration not stated),42% (active)
19,O=S(=O)(NCc1ccco1)c1ccc(-c2ccc(S(=O)(=O)NCc3ccco3)cc2)cc1,64%
20,Cn1c(=O)c(=O)n(C)c2cc(N3CCOCC3)c(NS(=O)(=O)c3ccc(F)c(Cl)c3)cc21,67%
